# Whole data set: some 33,000 sequences, median “E-score (-0.5 to 0.5)” near -0.012, cut for the highest 2% near 0.27. For the sample, the highest values were picked, then their nearest neighbours and some sequences at random.
# Target: T1, Vhr1 (UniProt P40522)
# T1 sequence: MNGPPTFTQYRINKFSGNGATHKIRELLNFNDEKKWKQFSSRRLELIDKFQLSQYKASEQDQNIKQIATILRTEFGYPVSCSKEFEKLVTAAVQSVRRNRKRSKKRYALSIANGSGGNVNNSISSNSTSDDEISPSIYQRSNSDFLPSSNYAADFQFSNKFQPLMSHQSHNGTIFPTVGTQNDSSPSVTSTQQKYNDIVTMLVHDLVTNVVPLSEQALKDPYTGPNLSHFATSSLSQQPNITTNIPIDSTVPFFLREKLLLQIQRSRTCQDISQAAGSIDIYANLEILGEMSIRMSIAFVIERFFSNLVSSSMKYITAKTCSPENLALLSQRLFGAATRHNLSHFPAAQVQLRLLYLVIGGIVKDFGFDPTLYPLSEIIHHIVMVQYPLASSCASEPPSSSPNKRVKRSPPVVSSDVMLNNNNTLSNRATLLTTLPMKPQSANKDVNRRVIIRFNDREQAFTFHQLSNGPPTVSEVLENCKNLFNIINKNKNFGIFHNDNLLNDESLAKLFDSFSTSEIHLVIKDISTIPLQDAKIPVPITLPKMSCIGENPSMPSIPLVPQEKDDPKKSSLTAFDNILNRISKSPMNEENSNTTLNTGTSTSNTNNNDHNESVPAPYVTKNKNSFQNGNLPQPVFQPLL
# Test: PBM E-score (8-mer binding enrichment) (E-score (-0.5 to 0.5)); higher = stronger / more preferred TF binding
# Settings: protein concentration: 200 nM; construct: GST-full length
# Outline: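 The E-score, a modified Wilcoxon-Mann-Whitney statistic, was computed by the Universal PBM Analysis Suite for every ungapped eight-base word pooled with its reverse complement. Scans behind it were normalised with masliner after bound GST-tagged yeast transcription factors were detected with fluorescent anti-GST. The proteins, at about 100-200 nM, had been applied to universal all-10-mer Agilent arrays made double-stranded by primer extension.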
row,Sequence,PBM E-score
1,ATGAGTAC,0.347
2,GCATCCAC,0.0832
3,ATAAGGGA,-0.137
4,AGTAGTAG,0.0116
5,AGGCTGAG,-0.0574
6,TAGAAGGA,-0.332
7,CATGTTGA,0.278
8,AAACCACG,-0.079
9,AGGGGTGA,-0.0936
10,AAGTCGCA,0.173
11,ACGACTCC,0.366
12,ACATGTGG,0.278
13,AGACTCCC,-0.00382
14,CGTCATTC,0.177
15,CGTCCTAG,-0.181
16,ATGGAATC,0.28
17,AACACCGA,0.108
18,GGCGACTA,0.212
19,TATCACCA,0.0885
20,AGAGTCCG,-0.0962
21,CAGCTAGA,0.0392
22,GGTCGCAC,0.0284
23,TCACCCAA,0.177
24,CAGACTCC,-0.0111
25,TCCCCCCA,-0.233
26,ACTCAATG,0.159

row,Sequence,PBM E-score
1,GCACTGAC,0.0316
2,TCGCGCAA,0.0709
3,AAACGACA,0.138
4,CTCACCCA,0.342
5,ATGAAGTG,-0.149
6,CGTCACGC,-0.208
7,CGCGGCTC,0.278
8,AATCTCTC,-0.0867
9,ACGATTGA,0.0265
10,CAATTCTG,-0.077
11,ATAAAACA,-0.125
12,ATGTCTCA,0.297
13,AGAATCAT,0.323
14,CTCTAGCC,-0.167
15,GGCGGGCA,0.198
16,ACTGGTCG,0.0753
17,CGCTGTTA,-0.0856
18,GCTTAGAA,-0.117
19,CTCTCCAG,-0.232
20,CTATATCC,-0.00727
21,AATGACGA,-0.0492
22,ACTAGTCC,0.133
23,CATGAGAG,0.147
24,CTGAGTGC,0.0204
25,GACTATGA,0.289
26,AGCGACTC,0.314

row,Sequence,PBM E-score
1,GATGATCC,0.0747
2,GTCACAAA,-0.0213
3,CCAACGCC,-0.203
4,AGTCAGGA,0.355
5,AGTGACTG,0.288
6,AACTCACA,0.202
7,GACCACGC,0.148
8,AAGGGGCG,-0.0512
9,CCAGCTGG,0.301
10,ACTGATAG,0.167
11,AATCACCT,0.312
12,ACTGACCA,-0.0638
13,AGCGAGTG,0.192
14,CCAAGTCG,0.00863
15,AACCTCTC,-0.172
16,CGTAGTAA,-0.095
17,AACGGGCC,-0.204
18,CGCGACGC,-0.00297
19,CAAGGGCG,-0.203
20,GGCTATGA,0.0249
21,AAGTGTGA,0.0182
22,GCACCTCC,-0.136
23,CTAGTGGA,-0.162
24,ACTACAAC,0.212
25,AAGTCGGC,-0.177
26,GAGGTATA,0.113

row,Sequence,PBM E-score
1,ACCCACCA,0.296
2,CATACTCA,0.285
3,AGTGACAA,0.0325
4,CTTCGACA,-0.0949
5,GATGACTA,0.447
6,AGCAATAA,-0.0386
7,CAGATGTC,0.105
8,TACCGTCA,-0.0775
9,AACTACTA,0.078
10,CAAGGCAC,-0.0306
11,GTGACTAA,0.428
12,CATGGACC,-0.0938
13,AATGCTGA,0.027
14,CAGGAATG,0.0121
15,TACTGCAA,-0.0559
16,CTGAGTCC,0.292
17,AAGGAGTC,0.203
18,GAGTCGGA,0.416
19,GACTAACA,0.354
20,CATGGTTA,0.215
21,AAGGCAGC,-0.132
22,ACTTTGAG,0.0115
23,CGATTTTA,-0.0769
24,AGTCCCCG,0.0704
25,GCCTTATA,-0.0741
26,CCCCATGC,-0.0398

row,Sequence,PBM E-score
1,GATGAATC,0.249
2,CGTGGGAG,0.0618
3,CGGAATTA,-0.193
4,CATCAACG,0.131
5,GACTATAA,0.0359
6,CACAATGC,0.132
7,ACCCATAT,0.296
8,AAAGTAGG,-0.0386
9,GGCAGTGA,0.0755
10,CGACAATA,0.0881
11,CCAGTGGA,-0.118
12,GGCAGTAA,0.125
13,ACATCATC,0.166
14,TACGGCGA,0.0569
15,CAGGGTCG,0.025
16,GGCCAAAC,-0.155
17,CTGACCCC,-0.0745
18,AGGCCCGG,-0.234
19,CGATGGGA,-0.0641
20,AAGTCGAC,0.17
21,GACGAGTA,0.077
22,ATCTGTTA,-0.0428
23,AAGAGTCA,0.422
24,AATCCACC,0.154
25,CATTAGGA,-0.0276
26,TATGATGA,0.286

row,Sequence,PBM E-score
1,TATCAACA,0.172
2,GACTCGTA,0.327
3,CACACAGA,0.263
4,ACTACTCA,0.238
5,AGAGCCTC,-0.228
6,ATCACATA,0.19
7,TCAGAACA,0.00034
8,GCTTGCAC,-0.0624
9,ACGAGTTG,0.0198
10,CGTCATCA,0.0722
11,ATGTGTCG,0.29
12,AAACCATA,0.0822
13,ATCACTGC,0.289
14,ATGTAGTC,0.286
15,AAGTCAAA,0.00983
16,GCGAGACC,-0.049
17,CCTCACAC,-0.0104
18,AAATCAGA,0.0175
19,TGCAATAA,-0.0029
20,AATAGTCT,-0.0519
21,ACGACTAT,0.195
22,CCATCATC,0.138
23,ACGATTAC,0.161
24,GCGCGCGA,0.185
25,CATTCAGC,-0.161
26,GAGTCGCC,0.424

row,Sequence,PBM E-score
1,CGTGACTA,0.419
2,ATATTATG,0.324
3,GCTGGGAA,0.0455
4,CGCACGCC,0.167
5,CACGGTGA,0.106
6,AGTCGCCA,0.233
7,CAAGACGA,-0.109
8,ACCCATGC,0.273
9,GCGACTTA,-0.104
10,AATGTGGT,0.115
11,AGTCAGCG,0.347
12,CGGCACGC,-0.0534
13,GCGAGTCC,0.22
14,GCGAGTCA,0.455
15,CATGAGGC,-0.159
16,GATGATTA,0.337
17,CCTCCCCC,-0.19
18,AATCACAG,0.27
19,ATGCAGTG,0.276
20,CGTACTAA,0.153
21,AGTAATCA,0.303
22,CGTTTTTC,-0.141
23,CAACCGCG,0.3
24,ATGCTCAG,0.141
25,GACACATA,0.197
26,GGCAAGCA,-0.224

row,Sequence,PBM E-score
1,AGCCCGAC,0.0296
2,AGCCAGTA,0.133
3,AGTCTGAC,0.148
4,ATCACTCA,0.234
5,AATTTAGG,0.0535
6,CATGGTAA,-0.0174
7,CGCCCTCA,-0.16
8,ATTAGTTG,0.0201
9,AAAGTCAC,0.246
10,CGCACCAG,0.302
11,AACCCGTT,-0.0686
12,ATCTGATC,0.085
13,TAGGAGCA,-0.0685
14,ATCAGCTA,0.0387
15,AGCTCCCT,-0.235
16,GCAGCTAA,-0.106
17,CAACGCTA,-0.125
18,CCGCGCGC,0.258
19,TGTACACA,0.0228
20,GCGGGTCC,-0.00354
21,ACCGCGGC,0.0296
22,ACATTTAT,-0.0139
23,ATCTCAAA,-0.0488
24,AGTAGTTC,0.108
25,TCTCAACA,0.113
26,GAGAGTCA,0.43

row,Sequence,PBM E-score
1,TACCGCGA,0.107
2,AATCACTG,0.374
3,ATGCTAAG,-0.0834
4,CAGTCAGC,0.232
5,GTCGTCTA,-0.0586
6,CCACTCAC,0.177
7,ATCATTAG,0.148
8,CTCCTCTA,-0.189
9,AATGATTG,0.199
10,GCTCACAC,0.148
11,CTCGAGAA,-0.188
12,AAGGCCCT,-0.164
13,CTTGACTC,0.262
14,CATTCAGA,0.0364
15,CATAGTCG,0.238
16,GAATCATC,0.437
17,GGGAGTCA,0.47
18,ACTCAATC,0.293
19,AGCGCAAT,-0.0761

# Reference: the supplement of paper PMC3334620
